Results filed as inconclusive are left out. Calls of active or inactive are those of the source. Calls follow the shape of the dose curve; as a rule, active = well fitted curve in the direction sought with a large enough effect; inconclusive = small, poorly fitted or top-dose-only effect, or another doubt; inactive = no such curve, though single readings can be large or run the other way.

Calcium and integrin-binding protein 1 (Homo sapiens), sequence (Q99828 whole entry, looked up): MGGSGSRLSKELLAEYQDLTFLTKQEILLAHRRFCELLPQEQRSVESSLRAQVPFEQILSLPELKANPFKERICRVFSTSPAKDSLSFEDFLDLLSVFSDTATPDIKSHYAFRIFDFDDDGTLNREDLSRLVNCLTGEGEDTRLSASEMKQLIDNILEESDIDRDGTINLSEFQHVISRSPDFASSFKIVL

This assay has as its target Calcium and integrin-binding protein 1 (Homo sapiens) (UniProt Q99828). The experiment in a line: Validation qHTS for Identification of Calcium Integrin Binding protein 1 (CIB1) Competitor (AID 1508618). As to conditions: CIB1-GST / FITC-alphaIIb peptide fluorescence polarization; series mostly up to 114 µM. The method, boiled down: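 CIB1-GST (1 uM final) incubated 15 min at room temperature with compounds (up to 114 uM), then FITC-labelled alphaIIb peptide (100 nM) added. FP read (Ex 480/Em 540) after 15 min, pH 7.4 buffer containing 5 mM CaCl2.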
In the case of `CNCC(O)c1ccc(O)c(O)c1` (stereo not drawn), the outcome was inactive.
With `C[C@H]1O[C@@H](n2cc(F)c(=O)[nH]c2=O)[C@H](O)[C@@H]1O` the entry was “inactive”; with `CCN(CC)CCNC(=O)c1c(C)[nH]c(/C=C2\C(=O)Nc3ccc(F)cc32)c1C`, “inactive”; with `CCCCN(CCCC)CC(O)c1cc(Cl)cc2c1-c1ccc(Cl)cc1/C2=C/c1ccc(Cl)cc1` (stereo not drawn), “inactive”.
The entry for `CC(=O)c1ccc2c(c1)N(CCCN(C)C)c1ccccc1S2` is “inactive”; for `CC[C@H]1CN2CCc3cc(OC)c(OC)cc3[C@@H]2C[C@@H]1C[C@H]1NCCc2cc(OC)c(OC)cc21` it is “inactive”.
As for `NC1[C@H]2CN(c3nc4c(cc3F)c(=O)c(C(=O)O)cn4-c3ccc(F)cc3F)C[C@@H]12` (stereo partly drawn), the outcome was inactive.
With `CC(C)c1c(C(=O)Nc2ccccc2)c(-c2ccccc2)c(-c2ccc(F)cc2)n1CC[C@@H](O)C[C@@H](O)CC(=O)O`, the result was inactive.
Consider `C[C@H](NC(CCc1ccccc1)C(=O)O)C(=O)N1CCC[C@H]1C(=O)O` (stereo partly drawn), for which the outcome was inactive.
Turning to `Cc1c(O)cccc1C(=O)N[C@@H](CSc1ccccc1)[C@H](O)CN1C[C@H]2CCCC[C@H]2C[C@H]1C(=O)NC(C)(C)C`, the outcome was inactive.
With `N=c1c[n+](N2CCOCC2)[n-]o1` the entry was “inactive”.
The entry for `CN1CCC[C@@H]1Cc1c[nH]c2ccc(CCS(=O)(=O)c3ccccc3)cc12` is “inactive”; for `O=C1NC(=O)[C@@]2(CCOc3ccc(F)cc32)N1` it is “inactive”.

(Values after PubChem BioAssay (NCATS).)
